Cruzain inh noDet: blocks cruzain activity in detergent-free assay | purified cruzain, Z-FR-AMC fluorescence, no detergent | Potency, µM, for inactives: max response, negative = inhibition, most hits filed as inhibitors | hit rate 2.3% among 200,000;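 also: plate controls were enzyme without inhibitor for no effect and buffer without enzyme for full effect; nearly all actives have a fitted effect of over 40% in size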
Target sequence (P25779 123-467 limits assumed): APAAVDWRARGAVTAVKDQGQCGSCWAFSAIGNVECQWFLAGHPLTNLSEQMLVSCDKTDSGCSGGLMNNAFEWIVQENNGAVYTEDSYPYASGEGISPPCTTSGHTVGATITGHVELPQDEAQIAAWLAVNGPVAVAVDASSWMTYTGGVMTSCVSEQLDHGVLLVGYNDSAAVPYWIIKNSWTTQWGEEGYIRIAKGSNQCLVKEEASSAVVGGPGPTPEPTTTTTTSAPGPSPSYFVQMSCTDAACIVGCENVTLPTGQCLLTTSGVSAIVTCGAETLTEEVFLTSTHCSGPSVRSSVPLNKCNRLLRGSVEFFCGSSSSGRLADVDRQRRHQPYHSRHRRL
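Detergent-free condition (0.00005% Triton X-100) in acetate buffer pH 5.5 with DTT. 1.5 nM enzyme and compound were pre-mixed 15 min, then 2 uM Z-FR-AMC substrate added; reaction progress from fluorescence change between first and third reads (60 s).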
Cruzain inh Det: inhibitors of Trypanosoma cruzi cruzain with detergent; P25779; purified cruzain, Z-FR-AMC fluorescence, 0.01% Triton; Potency, µM, inactives show max response, negative = inhibition, most hits filed as inhibitors; hit rate 0.43% among 200,000; AID 1478;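 also: plate controls were neutral wells for no effect and buffer without enzyme for full effect; nearly all actives have a fitted effect of over 40% in size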
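Compounds were screened in titration against cruzain (1.5 nM) with 0.01% Triton X-100 to counter colloidal aggregation. Activity was the AMC fluorescence increase over 60 s after adding 2 uM Z-FR-AMC at pH 5.5.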
* marks the source's active call; other numbers are inactive results; ? = inconclusive. Sampled rows, rich in hits. Any-hit rate of the full collection: about 2.4%. Calls follow the shape of the dose curve; as a rule, active = well fitted curve in the direction sought with a large enough effect; inconclusive = small, poorly fitted or top-dose-only effect, or another doubt; inactive = no such curve, though single readings can be large; an effect the other way counts as inactive or inconclusive. Potency is read from the fitted curve at half-maximal effect.

SMILES	Cruzain inh noDet	Cruzain inh Det
OCc1ccccc1N=c1ssnc1Cl	25.1µM*	-3.2%
Cc1ccc(CNC(=O)Cc2nc3nc(C)cc(C)n3n2)cc1	-4.8%	1.2%
COC(=O)c1cccc(Cn2c(Cl)c(/C=N/Nc3ccccc3C)sc2=O)c1	12.6µM*	-8.6%
Cc1cc(C(=O)CSc2nnc(-c3ccccc3)o2)c(C)n1CC1COc2ccccc2O1 (stereo not given)	20µM*	5.0%
CC(=O)c1ccc2c(c1)Nc1ccccc1S2	25.1µM*	1.2%
Cc1cccc(C(=O)N(Cc2ccccc2F)C2CCS(=O)(=O)C2)c1 (stereo not given)	2.0%	-1.8%
Nc1c(C(=O)NCCc2ccccc2)nnn1CC(=O)Nc1ccc(Cl)cc1	25.1µM*	-0.7%
CCc1ccc(-c2nc(CN3CCCC(C(=O)NCc4ccccc4Cl)C3)c(C)o2)cc1 (stereo not given)	10.0%	0.4%
Cc1cccc(NC(=O)C(=O)NCC(c2ccc3c(c2)OCO3)N2CCOCC2)c1C (stereo not given)	1.3%	-2.0%
Cc1cc(-c2cccs2)c2c(N)c(C(=O)c3ccc4c(c3)OCO4)sc2n1	25.1µM*	-6.5%
Cc1nc2nc(-c3ccccc3)cc(=O)n2[nH]1	-3.3%	0.6%
NC[C@@H]1O[C@H](O[C@@H]2[C@H](O[C@@H]3O[C@H](CO)[C@@H](O)[C@@H]3O)[C@@H](O)[C@@H](N)C[C@H]2N)[C@@H](N)[C@H](O)[C@@H]1O	-6.1%	1.1%
Cc1ccc(NC(=O)CCCN2C(=O)/C(=C/C=C/c3ccccc3)SC2=S)cc1	31.6µM*	-7.0%
O=C(COC(=O)/C=C/c1ccccc1)Nc1cc(C(F)(F)F)ccc1N1CCOCC1	-1.5%	-1.8%
N#CCc1ccccc1[N+](=O)[O-]	-1.9%	-1.1%
COc1ccc(C(=O)c2c(N)c(-c3nc(-c4ccccc4)cs3)c3ccccn23)cc1	7.94µM*	-2.9%
CCOc1ccccc1C(=O)N(Cc1ccc(N(C)C)cc1)Cc1ccco1	-26.1%	-15.0%
COc1cccc(C2CC(=O)Nc3c2c(=O)n(C)c2ncnn32)c1OC (stereo not given)	-5.2%	0.8%
COc1ccc(-c2nnc(CSc3nc4ccccc4c(=O)n3C)o2)cc1OC	?	-0.4%
COc1cccc(NC(=O)CSc2nc3c([nH]c4ccccc43)c(=O)n2-c2cccc(Cl)c2)c1	-22.1%	-0.2%
Cc1cc(C)cc(OCC(=O)Nc2ccc(-c3nc4ccccc4o3)cc2)c1	1.2%	-1.6%
COc1cc(Cl)c(S(=O)(=O)N2CCN(c3c(C)cccc3C)CC2)cc1Cl	20µM*	-3.1%
COc1ccc(NC(=O)C2(c3ccc(NC(=O)c4ccc(OC)cc4)cc3)CCCC2)cc1	7.94µM*	-0.2%
O=C1c2ccccc2C(=O)N1c1ccc(Cl)cc1	-0.8%	?
COc1ccc(NC(=O)CSC2=Nc3ccccc3C3=NC(Cc4ccccc4)C(=O)N23)cc1Cl (stereo not given)	15.8µM*	-4.1%
SMILES	Cruzain inh noDet	Cruzain inh Det
Cc1ccc(Cl)cc1-n1c(=O)c2sc3ccccc3c2n(CC(=O)NC2CCCC2)c1=O	-13.2%	-3.7%
CCOC(=O)c1cccc(NC(=O)CCn2nc(C)c3c(C)n(-c4ccccc4)nc3c2=O)c1	-5.0%	-2.1%
COc1ccccc1[C@H]1C(c2ccc(F)cc2)=NN(c2ccccc2)[C@@H]1CO	31.6µM*	-1.4%
CCc1ccc(N2C(=O)CS(=O)(=O)C23C(=O)N(Cc2ccccc2)c2ccccc23)cc1 (stereo not given)	2.51µM*	-4.4%
Cc1ccc(CN2C(=O)C[C@@H](NS(=O)(=O)c3ccc4ccccc4c3)C/C=C\C2c2ccc(C)cc2)cc1 (stereo not given in full)	-4.2%	2.6%
CCOc1ccc(OCC)c(NC(=O)CCS(=O)(=O)c2ccc(Br)s2)c1	5.6%	-7.0%
CCOC(=O)c1c(NC(=O)Cn2cnc3scc(-c4ccc(C)cc4)c3c2=O)sc(C)c1C	3.98µM*	-5.5%
Cc1cccc(C(=O)O/N=C(\N)c2ccc(Br)cc2)c1	3.1%	0.2%
Cc1cccc(NC(=O)c2cc(S(=O)(=O)c3ccccc3)ccc2Cl)c1	-2.1%	-4.9%
CC(=O)N1CCc2cc(Br)cc(S(=O)(=O)CCC(=O)N3CCN(c4cccc(C)c4C)CC3)c21	?	-4.3%
COc1cc2c(cc1NC(=O)c1ccc(C)c([N+](=O)[O-])c1)oc1ccccc12	25.1µM*	3.3%
C=CCNc1sc(C(=O)c2ccccc2)c(N)c1-c1nc2ccccc2s1	7.94µM*	-1.4%
COc1ccc(OCCSCc2nnc(NC(=O)Nc3ccc(Cl)cc3)s2)cc1	12.6µM*	-2.1%
Cc1cc(C)c2nc(NNC(=O)c3ccc(S(=O)(=O)N4CCc5ccccc5C4)cc3)sc2c1	6.31µM*	3.5%
Cc1ccc(CN2CCSc3ccc(C(=O)Nc4ccc(F)cc4F)cc32)cc1	?	-11.1%
O=C(CSc1nc2ccccc2s1)N1CCCCC1	-5.7%	-2.9%
O=C(NCc1ccccc1F)C(=O)NCC(c1ccco1)S(=O)(=O)c1cccs1 (stereo not given)	0.4%	-2.7%
CC(=O)C1=C(C)NC(SCC(=O)c2ccc(F)cc2)=C(C#N)C1c1ccco1 (stereo not given)	-17.4%	-17.1%
Clc1ccc2[nH]c3c(NCC4CCCO4)ncnc3c2c1 (stereo not given)	20µM*	?
Cc1ccc(NC(=O)NCCOCCn2c(=O)oc3ccccc32)cc1F	-3.5%	-0.4%
COC(=O)c1c(SC)nc2ccccc2c1OCc1ccc(Cl)cc1	-28.8%	-2.5%
COc1ccc(/C=N/NC(=O)c2cccc(NC(=O)c3ccc(Cl)cc3)c2)c(OC)c1	?	-7.0%
Cc1ccccc1Cn1c(C)c(CNCCCc2ccccc2)c(C(=O)O)c1C	6.6%	-3.6%
O=C(Cn1c(=O)nc(-c2ccccc2)c2ccccc21)NCCc1ccc(Cl)cc1	-2.5%	0.8%
CC(Sc1nnc(NC2CCCCC2)s1)C(=O)Nc1ccc2c(c1)C(=O)c1ccccc1C2=O (stereo not given)	15.8µM*	-0.2%
SMILES	Cruzain inh noDet	Cruzain inh Det
COC(=O)C1=C(C)NC(C)=C(C(=O)OCCCN2CCC(c3ccccc3)(c3ccccc3)CC2)[C@H]1c1cccc([N+](=O)[O-])c1	0.1%	-4.7%
O=C(O)c1ccncc1.O=C(O)c1ccncc1.[Cl][Pt]([Cl])([Cl])[Cl]	4.3%	0.5%
COC(=O)c1cccc(NC(=O)N(C)CCc2c(C)nn(C)c2C)c1	-5.3%	-0.4%
COC(=O)c1cc(NC(=O)[C@H](CCS(C)(=O)=O)N2Cc3ccccc3C2=O)cc(C(=O)OC)c1	?	-0.8%
CCCCCn1c(NCc2ccccc2OC)nc2ccccc21	0.0%	-3.7%
COCCn1c(SCC(=O)c2ccc(OC)cc2)nc2cc(C(=O)NC3CCCC3)ccc2c1=O	-5.3%	0.7%
Cc1ccc(Nc2nc3nonc3nc2Nc2cccc(C(F)(F)F)c2)cc1Cl	-11.3%	-1.4%
O=C1C2CCCN2c2ccc(S(=O)(=O)N3CCOCC3)cc2N1Cc1cccc(C(F)(F)F)c1 (stereo not given)	8.5%	-3.7%
Cc1ccccc1NC(=O)c1c(C)oc2ccc(O)c(CN3CCN(C)CC3)c12	-25.1%	-2.9%
COc1ccc(Cl)cc1NC(=O)CCCn1c(=O)c2cccn2c2cccnc21	-5.2%	-1.5%
COCC1=C2c3ccccc3[C@@H]3CNC(=O)C3(C(=O)OC)C[C@@H]2n2c(=O)n(-c3ccccc3)c(=O)n2C1 (stereo not given in full)	-0.9%	-0.9%
COC(=O)c1nnc(C(=O)NCc2ccccc2)c2[nH]c3ccc(OC)cc3c12	-10.1%	-1.0%
Cc1ccc(-n2c(C)cc(/C=N/NC(=O)c3ccncc3)c2C)cc1	-4.6%	-6.6%

High-throughput results: PubChem BioAssay, National Center for Advancing Translational Sciences (NCATS)
